In PubChem BioAssay (Tox21):
Where “and” joins values, the source holds several entries; their conditions need not be identical. Identical values can stand only once. Inconclusive results are not listed. Some compounds were tested as several samples or in several runs, with calls that do not always agree. Calls of active or inactive are those of the source. The call rests on the fitted dose curve; in most records, active means well fitted curve in the direction sought with a large enough effect in the repeat runs; inconclusive means weak or mixed curves; inactive means no such curve, though single readings can be large; an effect the other way counts as inactive or inconclusive.

test: Caspase-3/7 induction in CHO-K1 cells by small molecules, qHTS cell viability counter screen (AID 1346979); conditions: CellTiter-Fluor fluorescence, 17 h; series mostly up to 92.4 µM; activity change, negative = cytotoxicity: at the top concentration; further: nearly all actives have a fitted effect of over 35% in size
How it was run: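 Following a 5hr settling period, CHO-K1 cells at 1,500 per well received DMSO-dissolved compounds. Cell viability was quantified 16hr later by CellTiter-Fluor fluorescence, measured after 1hr with reagent at 37C.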
On the % scale 0 is the no-effect control and ±100 the full control effect; potency means the concentration at half of the fitted maximal effect.

SMILES | activity change, negative = cytotoxicity | Potency
COc1cc(N)c(Cl)cc1C(=O)NC1CN2CCC1CC2 (centres undefined) | 1.13% [at 42.5 µM] (inactive) | –
CN(C)C1CSSSC1 | 1.81% (inactive) | –
FC(F)(F)c1cccc(C2=CCN(CCc3ccc4ccccc4c3)CC2)c1 | 3.04% [at 42.5 µM] (inactive) | –
CCOP(=S)(OCC)SCS(=O)(=O)CC | 3.97% (inactive) | –
c1ccc(OCC2CO2)cc1 (centres undefined) | -0.0028% (inactive) | –
CCCSP(=O)(OCC)SCCC | 4.57% (inactive) | –
BrC(Br)C(Br)(Br)Br | – | 48.9 µM (active)
N#Cc1ccccc1Cl | 4.92% (inactive) | –
O=C(NC(=O)c1c(F)cccc1F)Nc1cc(Cl)c(OC(F)(F)C(F)F)c(Cl)c1 | 2.65% (inactive) | –
BrC(Br)Br | 1.55% (inactive) | –
CC(C)CC(C)Nc1ccc(Nc2ccccc2)cc1 (centres undefined) | – | 60.1 µM (active)
Clc1ccc(C(c2ccc(Cl)cc2)C(Cl)(Cl)Cl)cc1 | – | 69.1 µM (active) and inactive
O=C(CCl)C(Cl)Cl | – | 6.17 µM (active)
CC[C@H](C)[C@H]1O[C@]2(C=C[C@@H]1C)C[C@@H]1C[C@@H](C/C=C(\C)[C@@H](O[C@H]3C[C@H](OC)[C@@H](O[C@H]4C[C@H](OC)[C@@H](O)[C@H](C)O4)[C@H](C)O3)[C@@H](C)/C=C/C=C3\CO[C@@H]4[C@H](O)C(C)=C[C@@H](C(=O)O1)[C@]34O)O2 | – | 14.4 µM (active)
COCC(=O)N(c1c(C)cccc1C)[C@H](C)C(=O)OC | 6.5% (inactive) | –
CCCCCCCCCCCCCCCC[n+]1ccccc1 | – | 25.5 µM (active) [middle of 4 runs]
[Hg+2].[I-].[I-] | – | 21.7 µM (active)
Brc1c(Br)c(Br)c(Oc2c(Br)c(Br)c(Br)c(Br)c2Br)c(Br)c1Br | -1.81% [at 19 µM] (inactive) | –
NC(=O)c1ccc(N)nc1 | – | 2.73 µM (active)

test: Caspase-3/7 induction in CHO-K1 cells by small molecules, qHTS assay (AID 1346980); conditions: CHO-K1 caspase-3/7 induction, Caspase-Glo luminescence, 17 h; series mostly up to 92.4 µM; caspase-3/7 activation: at the top concentration; further: nearly all actives have a fitted effect of over 15% in size
How it was run: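 Wild-type cells were seeded at 1,500 per well and settled 5 hr at 37 C, 5% CO2, then exposed to DMSO-dissolved compounds for 17 hr. Caspase-Glo 3/7 reagent was added, and luminescence was read after 30min at room temperature.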

SMILES | Potency | caspase-3/7 activation
CN(C)C(=S)S | inactive | –
CC(=O)[O-].CC(=O)[O-].O.O.[Cd+2] | – | -5.81% (inactive)
O=[N+]([O-])O.O=[N+]([O-])O.[Cd] | – | -3.97% (inactive)
COc1cccc(C(=O)CCN[C@@H](C)[C@H](O)c2ccccc2)c1 | – | -4.79% [at 42.5 µM] (inactive)
CC(=O)[O-].CC(=O)[O-].[Hg+2] | – | -6.13% (inactive)
CC(C)C1CCC(Cc2ccc(Cl)cc2)C1(O)Cn1cncn1 (centres undefined) | – | 4.1% (inactive)
O=C/C(Cl)=C(/Cl)C(=O)O | inactive | –
CC(c1ccc(O)cc1)c1ccc(O)cc1 | inactive | –
CC(=O)Nc1ccc2c(c1)Cc1ccccc1-2 | – | -1.62% (inactive)
ClC1=C(Cl)[C@]2(Cl)[C@@H]3[C@@H](Cl)[C@H](Cl)C[C@@H]3[C@@]1(Cl)C2(Cl)Cl | – | -0.511% (inactive)
C[C@]12Cc3nonc3C[C@@H]1CC[C@@H]1[C@@H]2CC[C@@]2(C)[C@H]1CC[C@]2(C)O | – | -2.94% [at 42.5 µM] (inactive)
[Cd+2].[Cl-].[Cl-] | inactive | –
O=c1[nH]c2ccccc2n1C1CCN(CCCC(c2ccc(F)cc2)c2ccc(F)cc2)CC1 | 30.6 µM (active) | –
CN(C)C(=S)[S-].CN(C)C(=S)[S-].[Cu+2] | – | -5.91% [at 19 µM] (inactive)
CC(Cl)CN(C)C (centres undefined) | – | -0.419% (inactive)
CCCCCCCCCCCCCCCCCCn1cc[n+](C)c1 | – | 1.8% (inactive)
CCCN(CCC)c1c([N+](=O)[O-])cc(S(N)(=O)=O)cc1[N+](=O)[O-] | 58.8 µM (active) | –
COc1cc(N)c(Cl)cc1C(=O)NC1CN2CCC1CC2 (centres undefined) | – | -0.0677% [at 42.5 µM] (inactive)

SMILES | Potency | caspase-3/7 activation
CN(C)C1CSSSC1 | – | -1.89% (inactive)
FC(F)(F)c1cccc(C2=CCN(CCc3ccc4ccccc4c3)CC2)c1 | – | -2.26% [at 42.5 µM] (inactive)
CCOP(=S)(OCC)SCS(=O)(=O)CC | – | 0.453% (inactive)
c1ccc(OCC2CO2)cc1 (centres undefined) | – | 0.203% (inactive)
CCCSP(=O)(OCC)SCCC | – | 1.73% (inactive)
BrC(Br)C(Br)(Br)Br | – | 6.57% (inactive)
N#Cc1ccccc1Cl | – | -0.274% (inactive)
O=C(NC(=O)c1c(F)cccc1F)Nc1cc(Cl)c(OC(F)(F)C(F)F)c(Cl)c1 | – | -0.45% (inactive)
BrC(Br)Br | – | 0.137% (inactive)
CC(C)CC(C)Nc1ccc(Nc2ccccc2)cc1 (centres undefined) | – | -4.03% (inactive)
Clc1ccc(C(c2ccc(Cl)cc2)C(Cl)(Cl)Cl)cc1 | inactive | –
O=C(CCl)C(Cl)Cl | – | -2.79% (inactive)
CC[C@H](C)[C@H]1O[C@]2(C=C[C@@H]1C)C[C@@H]1C[C@@H](C/C=C(\C)[C@@H](O[C@H]3C[C@H](OC)[C@@H](O[C@H]4C[C@H](OC)[C@@H](O)[C@H](C)O4)[C@H](C)O3)[C@@H](C)/C=C/C=C3\CO[C@@H]4[C@H](O)C(C)=C[C@@H](C(=O)O1)[C@]34O)O2 | – | 0.974% [at 42.5 µM] (inactive)
COCC(=O)N(c1c(C)cccc1C)[C@H](C)C(=O)OC | – | 0.251% (inactive)
CCCCCCCCCCCCCCCC[n+]1ccccc1 | inactive | –
[Hg+2].[I-].[I-] | – | -6.17% (inactive)
Brc1c(Br)c(Br)c(Oc2c(Br)c(Br)c(Br)c(Br)c2Br)c(Br)c1Br | – | 3.41% [at 19 µM] (inactive)
NC(=O)c1ccc(N)nc1 | – | -0.0732% (inactive)

test: Caspase-3/7 induction in HepG2 cells by small molecules, qHTS cell viability counter screen (AID 1346981); conditions: CellTiter-Fluor fluorescence, 17 h; series mostly up to 92.4 µM; activity change, negative = cytotoxicity: at the top concentration; further: nearly all actives have a fitted effect of over 30% in size
How it was run: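 Wild-type HepG2 cells (2,000/well) were allowed to settle for 5 hr at 37 C, 5% CO2, then dosed with compounds in DMSO by pin transfer. After 16 hr at 37 C, CellTiter-Fluor was added and fluorescence read 1 hr later.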

SMILES | Potency | activity change, negative = cytotoxicity
CN(C)C(=S)S | inactive | –
CC(=O)[O-].CC(=O)[O-].O.O.[Cd+2] | 67.6 µM (active) | –
COc1cccc(C(=O)CCN[C@@H](C)[C@H](O)c2ccccc2)c1 | – | -0.589% [at 42.5 µM] (inactive)
CC(=O)[O-].CC(=O)[O-].[Hg+2] | 19.3 µM (active) | –
CC(C)C1CCC(Cc2ccc(Cl)cc2)C1(O)Cn1cncn1 (centres undefined) | 60.5 µM (active) | –
O=C/C(Cl)=C(/Cl)C(=O)O | – | -23.9% (inactive)
CC(c1ccc(O)cc1)c1ccc(O)cc1 | inactive | –
CC(=O)Nc1ccc2c(c1)Cc1ccccc1-2 | – | 0.887% (inactive)
ClC1=C(Cl)[C@]2(Cl)[C@@H]3[C@@H](Cl)[C@H](Cl)C[C@@H]3[C@@]1(Cl)C2(Cl)Cl | – | 5.92% (inactive)
C[C@]12Cc3nonc3C[C@@H]1CC[C@@H]1[C@@H]2CC[C@@]2(C)[C@H]1CC[C@]2(C)O | – | -0.774% [at 42.5 µM] (inactive)
[Cd+2].[Cl-].[Cl-] | 54.9 µM (active) and 30.6 µM (active) | –
O=c1[nH]c2ccccc2n1C1CCN(CCCC(c2ccc(F)cc2)c2ccc(F)cc2)CC1 | 54.5 µM (active) | –
CN(C)C(=S)[S-].CN(C)C(=S)[S-].[Cu+2] | 7.45 µM (active) | –
CC(Cl)CN(C)C (centres undefined) | – | 8.85% (inactive)
CCCCCCCCCCCCCCCCCCn1cc[n+](C)c1 | 68.2 µM (active) | –
CCCN(CCC)c1c([N+](=O)[O-])cc(S(N)(=O)=O)cc1[N+](=O)[O-] | 57.7 µM (active) | –
COc1cc(N)c(Cl)cc1C(=O)NC1CN2CCC1CC2 (centres undefined) | – | -1.18% [at 42.5 µM] (inactive)

SMILES | Potency | activity change, negative = cytotoxicity
CN(C)C1CSSSC1 | – | -4.46% (inactive)
FC(F)(F)c1cccc(C2=CCN(CCc3ccc4ccccc4c3)CC2)c1 | – | 11.6% [at 42.5 µM] (inactive)
CCOP(=S)(OCC)SCS(=O)(=O)CC | – | 8.17% (inactive)
c1ccc(OCC2CO2)cc1 (centres undefined) | – | 9.47% (inactive)
BrC(Br)C(Br)(Br)Br | – | 0.496% (inactive)
N#Cc1ccccc1Cl | – | 0.107% (inactive)
O=C(NC(=O)c1c(F)cccc1F)Nc1cc(Cl)c(OC(F)(F)C(F)F)c(Cl)c1 | – | 1.92% (inactive)
BrC(Br)Br | – | -1.53% (inactive)
CC(C)CC(C)Nc1ccc(Nc2ccccc2)cc1 (centres undefined) | 67.4 µM (active) | –
Clc1ccc(C(c2ccc(Cl)cc2)C(Cl)(Cl)Cl)cc1 | inactive | –
O=C(CCl)C(Cl)Cl | 21.9 µM (active) | –
CC[C@H](C)[C@H]1O[C@]2(C=C[C@@H]1C)C[C@@H]1C[C@@H](C/C=C(\C)[C@@H](O[C@H]3C[C@H](OC)[C@@H](O[C@H]4C[C@H](OC)[C@@H](O)[C@H](C)O4)[C@H](C)O3)[C@@H](C)/C=C/C=C3\CO[C@@H]4[C@H](O)C(C)=C[C@@H](C(=O)O1)[C@]34O)O2 | 25.6 µM (active) | –
COCC(=O)N(c1c(C)cccc1C)[C@H](C)C(=O)OC | – | -1.28% (inactive)
CCCCCCCCCCCCCCCC[n+]1ccccc1 | 63.9 µM (active) and 61.1 µM (active) and 26.9 µM (active) | –
[Hg+2].[I-].[I-] | 61.1 µM (active) | –
Brc1c(Br)c(Br)c(Oc2c(Br)c(Br)c(Br)c(Br)c2Br)c(Br)c1Br | – | 0.358% [at 19 µM] (inactive)
NC(=O)c1ccc(N)nc1 | – | -2.09% (inactive)
